Shown are actives, neighbours in structure and some others; about 11% of the full set was active somewhere.
ALDH1A1 inh – qHTS Assay for Inhibitors of Aldehyde Dehydrogenase 1 (ALDH1A1); actives 7.3% (n = 220,000); Purified ALDH1A1, NADH fluorescence, propionaldehyde substrate; Potency, µM (doses to about 75.3 µM), most hits filed as inhibitors; Aldehyde dehydrogenase 1A1 (Homo sapiens), P00352
Target sequence (P00352 whole entry, looked up): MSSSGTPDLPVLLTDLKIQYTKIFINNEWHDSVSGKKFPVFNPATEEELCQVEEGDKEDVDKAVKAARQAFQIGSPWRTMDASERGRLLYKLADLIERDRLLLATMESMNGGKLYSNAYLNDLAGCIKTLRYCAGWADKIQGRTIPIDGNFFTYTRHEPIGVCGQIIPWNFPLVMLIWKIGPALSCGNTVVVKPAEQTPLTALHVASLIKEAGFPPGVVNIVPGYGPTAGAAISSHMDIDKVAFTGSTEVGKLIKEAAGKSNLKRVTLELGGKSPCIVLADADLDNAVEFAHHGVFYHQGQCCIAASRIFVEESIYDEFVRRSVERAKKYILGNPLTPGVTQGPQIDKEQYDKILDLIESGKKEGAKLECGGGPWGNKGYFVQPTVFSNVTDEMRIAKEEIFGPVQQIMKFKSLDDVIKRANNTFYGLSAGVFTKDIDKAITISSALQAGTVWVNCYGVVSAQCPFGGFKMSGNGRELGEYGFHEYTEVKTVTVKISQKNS
HPGD inh – qHTS Assay for Inhibitors of HPGD (15-Hydroxyprostaglandin Dehydrogenase) | purified HPGD, NADH fluorescence kinetic, PGE2 substrate | AID 894, 2007 | 15-hydroxyprostaglandin dehydrogenase [NAD(+)] (Homo sapiens), P15428 | Potency, µM, usual class: inhibitors | actives 4.3% (n = 150,000)
Target sequence (P15428 whole entry, looked up): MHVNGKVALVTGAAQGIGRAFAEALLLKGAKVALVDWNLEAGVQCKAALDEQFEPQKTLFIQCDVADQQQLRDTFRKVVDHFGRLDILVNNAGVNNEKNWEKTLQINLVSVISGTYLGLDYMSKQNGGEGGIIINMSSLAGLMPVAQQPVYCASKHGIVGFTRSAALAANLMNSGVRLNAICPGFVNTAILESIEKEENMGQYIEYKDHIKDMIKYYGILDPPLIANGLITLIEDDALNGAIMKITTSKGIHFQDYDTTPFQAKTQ
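20 nM HPGD preincubated 15 min at room temperature with compound in 50 mM Tris-HCl pH 8, 0.01% Tween 20. Started with 1 mM NAD+ and 30 uM prostaglandin E2; NADH fluorescence (360/450 nm) read 5 times over 30-s intervals, last minus first.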
PNC inhibitor – High Content Assay for Compounds that inhibit the Assembly of the Perinucleolar Compartment. actives 3.1% (n = 140,000). activity change (PNC), negative = inhibition, % at 10 µM. PC3M PTB-GFP, PNC prevalence imaging, 16 h; active compounds read low. AID 2417, 2010;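 active means readout at or below -70, meaning at least 70% loss of cells showing the perinucleolar compartment, a nuclear body marking cancer cells; inconclusive means readout between -30 and a set limit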
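Read-out is percentage of cells bearing a perinucleolar compartment, from automated 20x imaging of fixed, Hoechst-stained PC3M PTB-GFP cells. Cells were seeded 4 h, then exposed 16 h to compound (23 nl of library stock) in duplicate plates.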
JMJD2E inh – qHTS Assay for Inhibitors of Human Jumonji Domain Containing 2E (JMJD2E). Lysine-specific demethylase 4E (Homo sapiens), B2RXH2. JMJD2E catalytic domain, FDH-coupled NADH fluorescence (FDH is formaldehyde dehydrogenase). Potency, µM (doses to about 57.1 µM), usual class: inhibitors. actives 1.6% (n = 230,000). AID 2147, 2009; further: nearly all actives have a fitted effect of over 50% in size
Large screens that a line does not name were inactive; ! = a repeat was not active. Unless noted, the call rests on the fitted dose curve; in most records, active means well fitted inhibition curve with a large enough effect (not every such curve was filed as active); inconclusive means small, poorly fitted or top-dose-only effect, or another doubt; inactive means no such curve, though single readings can be large or run the other way.

COc1ccc(NC(=O)CC2Sc3ncnn3C2=O)cc1 (stereo not given)	ALDH1A1 inh 0.4µM, HPGD inh 7.9µM, JMJD2E inh 2µM
Cc1ccc2[nH]c(=O)c(CN(C(=O)c3cccs3)c3ccccc3)cc2c1	PNC inhibitor -85
Cc1c(-n2c(SCC(=O)C(C)(C)C)nc3ccccc3c2=O)c(=O)n(-c2ccccc2)n1C	none (no result: HPGD inh, PNC inhibitor)
O=C1Nc2ccccc2N=C(c2ccccc2)C1Br (stereo not given)	ALDH1A1 inh 16µM, JMJD2E inh inconclusive (no result: HPGD inh, PNC inhibitor)
CC1(C(=O)N/N=C/c2ccc([N+](=O)[O-])o2)CC1(Br)Br (stereo not given)	PNC inhibitor inconclusive
CCCCn1c(-c2csc3c2CCC(C)C3)n[nH]c1=S (stereo not given)	ALDH1A1 inh 15.8µM, HPGD inh 14.1µM
O=c1nc2ccccc2c2n1CC(CN1CCN(c3ccccc3)CC1)N2 (stereo not given)	none (no result: HPGD inh, PNC inhibitor, JMJD2E inh)
N/C(=N\OC(=O)c1cnn(-c2ccccc2)c1C(F)(F)F)c1ccc(C(F)(F)F)cc1	none (no result: HPGD inh, PNC inhibitor)
O=C1C=CC(=O)N1N(c1ccccc1)c1ccccc1	ALDH1A1 inh 3.55µM, HPGD inh 1.41µM
COc1cccc(-n2nnc3c(=O)n(Cc4ccc(C)cc4)cnc32)c1	HPGD inh inconclusive
Cc1cc(-c2ccccc2)nc(N2CCC(C(=O)NC(C)C)CC2)n1	HPGD inh inconclusive, PNC inhibitor -99.6
CC(C)[C@H](Nc1nc(-c2ccccc2)nc2c1oc1ccccc12)C(=O)O	ALDH1A1 inh 1.1µM
CSc1ccc(CN2CCC(C(=O)NCc3ccc(C)cc3)CC2)cc1	none (no result: HPGD inh, PNC inhibitor)
COc1ccc(C(=O)N2CCN(c3nnnn3-c3ccccc3)CC2)cc1OC	ALDH1A1 inh 15.8µM
O=C(NCc1cccs1)C1CCC(CNS(=O)(=O)c2ccc(Br)s2)CC1 (stereo not given)	ALDH1A1 inh 2.82µM
CC(=O)NC(Cc1ccc(O)cc1)C(=O)NN (stereo not given)	none (no result: HPGD inh, PNC inhibitor)
CC1=C/C(=N\NC(=S)Nc2cccnc2)CC(C)(C)C1	ALDH1A1 inh 11.9µM (no result: HPGD inh, PNC inhibitor)
CCCCc1ccc(-c2nc(-c3ccncc3)no2)cc1	ALDH1A1 inh 6.31µM
Cc1ccc(C)c(C(=O)Cn2ncc(Cl)c(Cl)c2=O)c1	ALDH1A1 inh 14µM
Cc1ccc(-n2nnc(-c3ccnc4ccccc34)n2)cc1	none (no result: HPGD inh, PNC inhibitor)
Cc1nc2ccccc2c(=O)n1CCCN1CCOCC1	none (no result: ALDH1A1 inh, HPGD inh, PNC inhibitor)
COCc1c(Br)c(C)nc(OCC(=O)N/N=C/c2ccco2)c1C#N	none (no result: HPGD inh, PNC inhibitor)
Cc1ccc(C2CC2C(=O)NNC(=S)Nc2cccc(Cl)c2)cc1 (stereo not given)	ALDH1A1 inh 7.1µM, PNC inhibitor inconclusive
CC(C)(C)C(=O)OCCn1c(=O)c2cc3c(=O)n(CCOC(=O)C(C)(C)C)c(=O)c3cc2c1=O	PNC inhibitor inconclusive (no result: HPGD inh)
COC(=O)N1CCC[C@@]2(CCN(Cc3nccs3)C2)C1	none (no result: PNC inhibitor, JMJD2E inh)
COc1ccc(NS(=O)(=O)c2ccc3nc(COc4ccc(Cl)c(C)c4)[nH]c3c2)cc1	PNC inhibitor -106 (no result: HPGD inh)
O=C(Cn1nc(C(F)(F)F)c2c1CCCC2)Nc1ccc2c(c1)OCO2	PNC inhibitor inconclusive
O=C(COc1cnc2ccccc2n1)NCCC1=CCCCC1	ALDH1A1 inh 11µM
COC(=O)CCC(NC(=O)c1cc(-c2ccc3c(c2)OCCO3)oc1C)C(=O)OC (stereo not given)	ALDH1A1 inh 20µM
O=C1/C(=C/Nc2ccc3c(c2)OCO3)CCc2ccccc21	ALDH1A1 inh 10µM, HPGD inh 25µM, JMJD2E inh 14µM
CCCCN=C1NN=C(c2ccc3c(c2)OCCO3)CS1	ALDH1A1 inh 10µM, JMJD2E inh inconclusive (no result: HPGD inh, PNC inhibitor)
CCOC(=O)c1ccc(NC(=S)N(CCCN(CC)CC)Cc2ccco2)cc1	none
Cc1cccc(NC(=O)CN2C(=O)N/C(=C/c3cc(C)n(-c4cccnc4)c3C)C2=O)c1	JMJD2E inh 17.8µM (no result: HPGD inh, PNC inhibitor)
Nn1c(COc2ccccc2)nc2ccccc2c1=O	PNC inhibitor -89
O=[N+]([O-])c1ccc(NC(=S)N2CCN(c3ccccc3)CC2)cc1	ALDH1A1 inh inconclusive
N#Cc1c(-c2ccccc2)nc(SCC(=O)Nc2ccccc2)[nH]c1=O	none
Cc1cc2c(c(=O)o1)C(C(C)C)C(C#N)=C(N)O2 (stereo not given)	ALDH1A1 inh inconclusive
CCCC[C@@H]1C[C@H]1C(NC(=O)c1ccco1)c1ccc(Cl)cc1 (stereo not given in full)	none (no result: PNC inhibitor)
O=C(O)c1ccccc1C(=O)Nc1ccc(Br)c2cccnc12	none (no result: HPGD inh, PNC inhibitor)
Clc1ccc(N=c2ssnc2Cl)cc1	ALDH1A1 inh 1.12µM, HPGD inh 1.78µM, JMJD2E inh 10µM
COc1ccccc1NS(=O)(=O)c1cc(N2Cc3ccccc3C2=N)ccc1N1CCOCC1	ALDH1A1 inh 8.9µM (no result: HPGD inh, PNC inhibitor)
CNC(=S)N/N=C1\C(=O)c2cccc3cccc1c23	ALDH1A1 inh inconclusive
CCCCc1c(C)[nH]c(=S)[nH]c1=O	none (no result: ALDH1A1 inh, HPGD inh, PNC inhibitor)
Cc1ccc2cc(/C=N/NC(=O)CN3CCCCC3)c(Cl)nc2c1	ALDH1A1 inh inconclusive (no result: HPGD inh, PNC inhibitor)
CCC=O	ALDH1A1 inh inconclusive (no result: PNC inhibitor, JMJD2E inh)
NNC(=O)c1cc2c(s1)CCCCCC2	ALDH1A1 inh 0.355µM
CCN(C(=O)COc1ccc(C)nc1[N+](=O)[O-])C1CCS(=O)(=O)C1 (stereo not given)	PNC inhibitor inconclusive
CC(=O)c1cccc(NS(=O)(=O)c2ccc3c(c2)oc(=O)n3C)c1	ALDH1A1 inh 22.4µM, PNC inhibitor inconclusive
COc1ccc2cc(CN(Cc3cccnc3)Cc3nnnn3Cc3ccccc3)c(=O)[nH]c2c1	ALDH1A1 inh 8.9µM
CCN(CC)C(=O)CSc1nc(N)c2c3c(sc2n1)CC(C)CC3 (stereo not given)	HPGD inh 14µM
CC1=NN(C(N)=S)C(=O)C1N=Nc1cccc2ccccc12 (stereo not given)	ALDH1A1 inh 14µM (no result: HPGD inh, PNC inhibitor)
O=C(CCl)N(c1ccccc1)c1c[nH]c2ccccc12	ALDH1A1 inh inconclusive (no result: HPGD inh)
c1ccc(-c2cnc(-c3ccccc3)nc2)cc1	none
O=C(O)c1cccnc1C(=O)O	JMJD2E inh 2µM (no result: PNC inhibitor)
Cc1cc2c(c(=O)o1)C(C1C=CCCC1)C(C#N)=C(N)O2 (stereo not given)	ALDH1A1 inh 7.9µM, HPGD inh 28µM
Cc1c(N/C=C(\Cl)C(=O)C(F)(F)F)c(=O)n(-c2ccccc2)n1C	ALDH1A1 inh 31.6µM, JMJD2E inh inconclusive (no result: HPGD inh, PNC inhibitor)
Cc1cc(C(=O)NNC(=S)NC(C)c2ccccc2)c2ccccc2n1 (stereo not given)	none
C#CCCCCCCCCCCCc1ccco1	ALDH1A1 inh 20µM (no result: PNC inhibitor)
Cc1cccc(C(=O)NC(=S)N2CCN(C(=S)NC(=O)c3cccc(C)c3)CC2)c1	none
CSc1oc(-c2ccc(F)cc2)nc1S(=O)(=O)c1ccccc1	ALDH1A1 inh 28.2µM, HPGD inh inconclusive
CN=c1scc(-c2c[nH]c3ccccc23)n1C	ALDH1A1 inh inconclusive (no result: HPGD inh, PNC inhibitor)
O=C(NCCN1CCCC1)c1ccc(-n2c(=O)c(=O)[nH]c3ccccc32)cc1	none (no result: PNC inhibitor, JMJD2E inh)
CCn1c(SCC(=O)NC(=O)NCc2ccco2)nc2sc(C)c(C)c2c1=O	ALDH1A1 inh 8.91µM, HPGD inh inconclusive
